# Test results as given in PubChem BioAssay (Tox21).
# Results filed as inconclusive are left out. A number with no mark means an inactive call. Active and inactive are the calls of the source. Calls follow the shape of the dose curve; as a rule, active = well fitted activation curve with a large enough effect in the signal ratio in the repeat runs (not every such curve was filed as active); inconclusive = weak or mixed curves; inactive = flat fitted curve, though single readings scatter; the % refers to the signal ratio.
# Assay: qHTS assay to identify small molecule agonists of the hypoxia (HIF-1) signaling pathway (AID 1224846)
# Conditions: HRE-bla ME-180 cells, beta-lactamase ratio, 17 h; series mostly up to 76.8 µM
# From the text: U.S. Tox21 Program National Center for Advancing Translational Sciences [NCATS] NIH Chemical Genomics Center [NCGC] U.S. Environmental Protection Agency [EPA] National Institutes of Environmental Health Sciences [NIEHS] National Toxicology Program [NTP] U.S. Food and Drug Administration [FDA] Tox21 Assay Overview: Hypoxia-inducible factor-1 (HIF-1) is the major hypoxia-regulated transcription factor that controls cellular responses to low oxygen concentration. HIF-1 is composed of two subunits: hypoxia responsive HIF-1-alpha and constitutively expressed HIF-1-beta, which is also known as aryl hydrocarbon receptor nuclear translocator. During hypoxic conditions, HIF-1-alpha heterodimerizes with HIF-1-beta and translocates into the nucleus where the HIF-1 complex binds to the hypoxia-response element (HRE) and activates expression of target genes such as VEGF (vascular endothelial growth factor). The HIF-1 pathway is essential to normal growth and development, and is involved in the pathophysiology of cancer, inflammation, and ischemia. Using a beta-lactamase reporter-gene under control of the hypoxia response element, a cell-based assay [CellSensor(TM) HRE-bla ME-180 from Life Technologies, Carlsbad, CA] was used to measure hypoxia-induced signaling. Tox21 10K library compounds were measured for their ability to induce the reporter gene activity.
# Tox21 Assay Protocol Summary: HRE-bla ME-180 cells were dispensed at 2,000 cells per well in 6 uL of assay medium containing 0.5% dialyzed FBS into black wall/clear-bottom 1536-well plates using a Multidrop Combi (Thermo Scientific, Waltham, MA) dispenser. After the assay plates were incubated at 37C and 5% CO2 for 5 hrs, 23 nL of compounds dissolved in DMSO, positive controls or DMSO only was transferred to each well of the assay plate using a Pintool station (Kalypsys, San Diego, CA). The assay plates were incubated at 37C and 5% CO2 for 17 hrs. One uL of LiveBLAzerTM B/G FRET substrate (CCF4-AM) (Life Technologies) was added to each well using a Flying Reagent Dispenser (Aurora Discovery, San Diego, CA).
# % is scaled to controls: 0 for no effect and ±100 for the full control effect.
Structure (SMILES),outcome,activation
CCOC(=O)CC(C(C)=O)C(C)=O,inactive,
CCCCS,inactive,
CCOCCOCCOC(C)=O,inactive,
COc1cc(C(=O)NC2CCCNC2)cc(OC)c1OC (stereo not given),inactive,
CC(CN1CC(=O)NC(=O)C1)N1CC(=O)NC(=O)C1 (stereo not given),inactive,
O=c1c(O)c(O)c1=O,inactive,
O=C(O)Cc1c(Cl)ccc(Cl)c1Cl,inactive,
C[C@@H](CN1CC(=O)NC(=O)C1)N1CC(=O)NC(=O)C1,inactive,
CC/C=C/CCCCCCCCCCOC(C)=O,inactive,
C=C(C)C(=O)OCCOC1CC2CC1C1C=CCC21 (stereo not given),inactive,
Cc1ccc2cccnc2c1,inactive,
CCC(C)(C)C,inactive,
O=C(O)P(=O)(O)O,inactive,
NC(=O)CC[C@@H](N)C(=O)O,inactive,
CC(=O)c1ccc2ccc3ccccc3c2c1,inactive,
COC(=O)c1ccc(C(=O)O)cc1,inactive,
COC(=O)N/N=C/c1c[n+]([O-])c2ccccc2[n+]1[O-],inactive,
CC(CC(=O)Cl)CC(C)(C)C (stereo not given),inactive,
CCc1ncc(C)[nH]1,inactive,
CCOC(=O)COc1ccc2c(C)c(CCN(CC)CC)c(=O)oc2c1Cl,inactive,

Structure (SMILES),outcome,activation
CCCCCCCCC1CO1 (stereo not given),inactive,
CN(C)CCCN(C)C,,-0.634% [at 7.01 µM]
BrCCOc1ccccc1,inactive,
COC(=O)c1ccccc1Cl,inactive,
CC(=O)Nc1ccc(S(=O)(=O)Nc2cc(C)on2)cc1,inactive,
CC1=C(O)C(=O)CO1,inactive,
CCCC(=O)OC,inactive,
CC(C)(C)C(=O)NCCCC(=O)O,inactive,
CSC(=O)c1cccc2nnsc12,inactive,
c1coc(Cn2cccc2)c1,inactive,
CC(=O)c1c(C)cc(C(C)(C)C)cc1C,inactive,
CC(C)(C)c1ccc(C(=O)CCCCl)cc1,inactive,
O=C(CCBr)N1CCN(C(=O)CCBr)CC1,inactive,
CC(C)c1cc(C(C)C)cc(C(C)C)c1,inactive,
CCCCCCCOC(C)=O,inactive,
COc1cc(OC)cc(OC)c1,inactive,
COCCCOc1cc(C[C@@H](C[C@H](N)[C@@H](O)C[C@H](C(=O)NCC(C)(C)C(N)=O)C(C)C)C(C)C)ccc1OC,inactive,
O=c1[nH]c(=O)c2cn[nH]c2[nH]1,inactive,
CCN(CC)CC,inactive,
C[C@@H]1CCC[C@H](C)N1CCCC(O)(c1ccccc1)c1ccccn1 (stereo not given in full),inactive,
